Calb FLC: C. albicans growth inhibition with fluconazole, primary screen, CaCi-2 strain, Alamar Blue fluorescence; C. albicans CaCi-2 (fluconazole-resistant clinical isolate) + fluconazole, 48 h; growth inhibition, % (test concentration not listed); 300,000 tested, 0.57% active;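 active = growth inhibition above about 58% in most replicates, limit read from the data, passing the limit was not always enough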;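 note: all wells also contain fluconazole at 8 µg/ml as a sub-toxic cotreatment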
MPTP inh: mitochondrial permeability transition pore inhibitors, primary screen, biochemical, isolated mouse mitochondria, absorbance; Ca2+ swelling absorbance, 30 min; 360,000 tested, 1.4% active; inhibition, % at 10 µM;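 active = inhibition of 50% or more, scaled per plate between neutral and stimulator controls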
SKKanGAS inh: S. pyogenes SKKanGAS growth inhibitors in kanamycin, primary screen, streptokinase expression inhibitor project, SKKanGAS strain, BacTiter-Glo luminescence; 300,000 tested, 1.3% active; inhibition, % at 7.5 µM; 6 h; AID 1662, 2009;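 active = mean replicate score, as percent of positive control median, at least 50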;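 note: strain carries kanamycin resistance gene driven by streptokinase promoter and grows in 40 µg/ml kanamycin; loss of luminescence reflects streptokinase promoter inhibition or plain growth inhibition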
Mdm2-MdmX inh: inhibitors of human Mdm2-MdmX association, primary screen, cell-based, luminescence, split luciferase, SaOS-2, uHTS. AID 485346, 2010. inhibition, % at 8 µM. Protein Mdm4 (Homo sapiens) + E3 ubiquitin-protein ligase Mdm2 (Homo sapiens), …. 330,000 tested, 3% active. SaOS-2 split-luciferase Mdm2/MdmX complementation;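 active = inhibition of at least 50% at 8 µM in the primary screen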
Target sequence (O15151 whole entry, looked up): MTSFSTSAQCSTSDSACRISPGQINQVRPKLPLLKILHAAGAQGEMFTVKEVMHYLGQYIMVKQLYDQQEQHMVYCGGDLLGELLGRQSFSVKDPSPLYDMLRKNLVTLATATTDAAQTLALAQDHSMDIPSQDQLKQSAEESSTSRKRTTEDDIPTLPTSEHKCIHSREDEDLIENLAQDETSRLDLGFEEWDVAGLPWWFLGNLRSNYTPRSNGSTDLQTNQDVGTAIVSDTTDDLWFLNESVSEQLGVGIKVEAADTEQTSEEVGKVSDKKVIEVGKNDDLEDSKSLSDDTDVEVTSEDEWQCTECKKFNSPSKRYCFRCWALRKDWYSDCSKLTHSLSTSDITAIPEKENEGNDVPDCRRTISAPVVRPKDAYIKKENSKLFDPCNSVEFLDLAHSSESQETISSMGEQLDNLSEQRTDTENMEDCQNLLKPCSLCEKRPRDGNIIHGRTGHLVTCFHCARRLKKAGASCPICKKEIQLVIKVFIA
Target sequence (Q00987 whole entry, looked up): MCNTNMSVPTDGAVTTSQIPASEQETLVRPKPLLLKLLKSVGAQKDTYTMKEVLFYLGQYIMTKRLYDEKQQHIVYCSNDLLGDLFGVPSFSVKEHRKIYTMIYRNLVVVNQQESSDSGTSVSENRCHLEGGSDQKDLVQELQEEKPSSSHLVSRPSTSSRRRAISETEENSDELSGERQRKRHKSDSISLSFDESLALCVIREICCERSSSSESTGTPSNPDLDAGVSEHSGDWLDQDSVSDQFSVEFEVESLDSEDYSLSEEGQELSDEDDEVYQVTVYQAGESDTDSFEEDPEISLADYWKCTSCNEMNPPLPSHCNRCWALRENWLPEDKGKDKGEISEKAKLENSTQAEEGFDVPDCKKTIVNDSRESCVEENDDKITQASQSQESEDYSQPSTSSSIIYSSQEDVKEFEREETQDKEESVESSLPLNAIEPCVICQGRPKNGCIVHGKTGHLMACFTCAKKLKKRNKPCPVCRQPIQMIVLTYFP
Beta apoptosis: inhibitors of cytokine-induced beta cell apoptosis, primary screen, luminescence; INS-1E cytokine-induced death, ATP luminescence, 48 h; percent of positive-control rescue, neutral wells zero; protection from apoptosis, % (no concentration beside the values); 300,000 tested, 0.8% active;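 active = Every replicate reaches about 75%, or at least half do and their mean reaches it too, limit read from the data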;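 note: higher means more ATP so stronger rescue from cytokine killing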
CSC inhib: cancer stem cell viability inhibitors, primary screen, luminescence; cancer stem cell-like cells viability; inhibition, % at 7.5 µM; 300,000 tested, 1.1% active; AID 2717, 2010; in the data active = inhibition above about 75%; tested in HMLE shEcad cells
Mdm2 MdmX conf: Mdm2-MdmX complex disruptors, retested hits, confirmation, luminescence, single concentration; shares compounds with Mdm2-MdmX inh; Mdm2-MdmX binding, luminescent assay; inhibition, % at 8 µM; 10,000 tested, 55% active; in the data active = inhibition above about 40%
FLuc counter: full-length luciferase signal inhibition, confirmation, counter-screen for Mdm2/MdmX interaction inhibitor project, cell-based, single concentration, SaOS-2 | shares compounds with Mdm2-MdmX inh | SaOS-2 full-length luciferase counterscreen, luminescence | inhibition, % at 8 µM | 6,200 tested, 77% active | AID 504607, 2011;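 active = mean inhibition at 8 µM reaching about 37%, which flags the compound as non-specific, limit read from the data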;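 note: p53-null SaOS-2 cells with luciferase driven by a doxycycline-inducible promoter; compound on cells about two nights before reading with doxycycline added after day one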
Of the large screens only hits and unclear results are named; the others gave an inactive call (follow-up assays come after a bar, where shown). A selection: hits, their analogues and other compounds. The true share with any hit is near 5.4%.

Oc1ccc(Br)cc1CNc1cnc2ccccc2c1	none
CCn1cc(C(=O)N[C@@H](CCSC)C(=O)NCCOC)c(=O)c2cc3c(cc21)OCO3	none
C/C(=N\NC(=O)c1c([N+](=O)[O-])c(C)nn1C)c1ccc(NC(=O)C2CCCC2)cc1	none
C=CC[C@H](CC(=O)N(CCO)Cc1ccccc1)C(=O)N[C@@H](COC(=O)[C@@H](CC=C)CC(=O)OC(C)(C)C)Cc1c[nH]c2ccccc12	none (no result: Calb FLC, SKKanGAS inh, CSC inhib)
Cc1ccc(N=C(NOCc2ccc(Cl)cc2Cl)c2nonc2N)c(C)c1	none
COc1cc(-c2nc(C(=O)NC3CCN(Cc4ccccc4)CC3)cc3c2[nH]c2ccccc23)cc(OC)c1OC	Mdm2-MdmX inh 79 | Mdm2 MdmX conf 56 | FLuc counter 50
Oc1ccc(Br)cc1CNc1cccc2cccnc12	SKKanGAS inh 55, Mdm2-MdmX inh 60, Beta apoptosis 100 | Mdm2 MdmX conf 64 | FLuc counter inactive
COc1cc(C(=O)Nc2nc(-c3cccs3)cs2)cc(OC)c1OC	Mdm2-MdmX inh 76 (no result: Beta apoptosis, CSC inhib) | Mdm2 MdmX conf inactive
COc1cccc(-c2ccc3nnc(SCC(=O)Nc4ccc(NC(C)=O)cc4)n3n2)c1	none
CC(C)N1CCc2c(sc(NC(=O)c3ccc(S(=O)(=O)N4CCc5ccccc54)cc3)c2C(N)=O)C1	Mdm2-MdmX inh 100.4, CSC inhib 112.6 | Mdm2 MdmX conf inactive
COc1ccc(-n2c(C)c(C(C)=O)c3cc(O)ccc32)cc1	Mdm2-MdmX inh 93.3 (no result: Beta apoptosis, CSC inhib) | Mdm2 MdmX conf 83.0 | FLuc counter 53.7
COCCNC(=O)/C(C#N)=C/C=C/c1ccccc1[N+](=O)[O-]	Mdm2-MdmX inh 52.9 | Mdm2 MdmX conf 54.2 | FLuc counter inactive
O=C(NCc1ccccc1)C1CCC(=O)N(CCCN2CCCC2=O)C1 (configuration not stated)	none
O=C(CCN1C(=O)/C(=C/c2ccccc2F)SC1=S)NCCc1ccc(O)cc1	Mdm2-MdmX inh 71.4 (no result: Beta apoptosis) | Mdm2 MdmX conf 53.0 | FLuc counter inactive
Cn1nnc2cc(NC(=O)N3CCN(c4ccccn4)CC3)ccc21	none
CC(C)CCCC(C)CCOC(=O)CN1CCCC1 (configuration not stated)	none
Cn1cc(C(=O)N/N=C/c2ccc(Br)c([N+](=O)[O-])c2)c2ccccc21	Mdm2-MdmX inh 51 | Mdm2 MdmX conf inactive
Cc1ccc(C2(C)NC(=O)N(CC(=O)Nc3ccc4[nH]c(=O)[nH]c4c3)C2=O)cc1 (configuration not stated)	none
NS(=O)(=O)c1ccc(CNC(=O)c2ccc(Cl)c([N+](=O)[O-])c2)cc1	none
Cc1ccccc1C(=O)O/N=C(\N)Cc1cccs1	Mdm2-MdmX inh 100 (no result: Beta apoptosis) | Mdm2 MdmX conf 92 | FLuc counter 115
C=C1CCC[C@]2(C)C[C@H]3OC(=O)C(CN4CCCCC4CO)[C@H]3CC12 (some centres not stated)	Mdm2-MdmX inh 65.5 | Mdm2 MdmX conf 55.1 | FLuc counter 37.8
CCOC(=O)c1ccc(Nc2nc(N)c3cc(OC)c(OC)cc3n2)cc1	Mdm2-MdmX inh 84.6 | Mdm2 MdmX conf 83.5 | FLuc counter 48.9
O=c1c2ccccc2cnn1CCOc1ccccc1	Mdm2-MdmX inh 60 | Mdm2 MdmX conf 69 | FLuc counter 65
CCN(CC)c1ccc(N=C2C=CC(=O)C=C2NC(C)=O)cc1	none (no result: Calb FLC, SKKanGAS inh, Mdm2-MdmX inh, Beta apoptosis, CSC inhib)
COc1ccccc1CC(=O)Nc1cc(C)on1	none (no result: Calb FLC, SKKanGAS inh, Mdm2-MdmX inh, Beta apoptosis, CSC inhib)
Cc1cccc(C)c1NC(=O)c1ccc([N+](=O)[O-])s1	none
Cc1cc(C(=O)NNC(=O)CCCOc2ccccc2)c(C)o1	none
CCOc1ccc(N=Nc2ccc(O)c3ncccc23)cc1	Calb FLC 83.4, SKKanGAS inh 91.6, Mdm2-MdmX inh 68.0, CSC inhib 103.0 | Mdm2 MdmX conf 80.8 | FLuc counter inactive
CC1(c2ccccc2)CC(C)(C)n2c(O)c(C3=NC(=S)NC3=O)c3cccc1c32 (configuration not stated)	Mdm2-MdmX inh 68 | Mdm2 MdmX conf inactive
COc1cc2c(cc1NC(=O)c1cc(-c3ccncc3)nc3ccc(C)cc13)oc1ccccc12	Mdm2-MdmX inh 51 | Mdm2 MdmX conf inactive
CCOC(=O)N1CCC(N(CCN(C)C)C(=S)Nc2cc(Cl)cc(Cl)c2)CC1	Mdm2-MdmX inh 67.4 | Mdm2 MdmX conf 42.1 | FLuc counter 49.6
c1ccc(-c2oc3ncnc(NCCCN4CCOCC4)c3c2-c2ccccc2)cc1	none
C=CCc1ccccc1OCC(=O)N/N=C/c1ccc(OC(C)=O)cc1OC(C)=O	Mdm2-MdmX inh 52.0, CSC inhib 76.6 | Mdm2 MdmX conf 51.0 | FLuc counter 37.3
CCOC(=O)CSC1=NC(=O)/C(=C/c2ccc(OC)cc2)S1	Mdm2-MdmX inh 76 | Mdm2 MdmX conf 53 | FLuc counter inactive
Cc1c(CCOC(=O)c2ccc(Cl)cc2Cl)sc[n+]1CC(=O)c1ccc(Br)cc1	none (no result: Calb FLC, SKKanGAS inh)
Cc1ccc2c(c1)S/C(=C\c1cccc[n+]1C)N2CCO	none
O=C(Nc1ccccc1)/C(=C/c1ccc([N+](=O)[O-])cc1)NC(=O)c1ccco1	Mdm2-MdmX inh 67 (no result: Beta apoptosis) | Mdm2 MdmX conf inactive
O=C1c2ccccc2CSc2c(O)cccc21	none
CCCC(=O)N(Cc1cc(=O)[nH]c2ccccc12)c1cccc(C)c1	none
Cc1cnc(NC(=O)c2cc(S(=O)(=O)N(C)C)ccc2N2CCCC2)s1	Mdm2-MdmX inh 53 (no result: Calb FLC, SKKanGAS inh) | Mdm2 MdmX conf inactive | FLuc counter 50
C(=C1/CCCC2=C1Nc1ncnn1C2c1ccccc1)/c1ccccc1 (configuration not stated)	Mdm2-MdmX inh 76 (no result: MPTP inh) | Mdm2 MdmX conf 84 | FLuc counter inactive
CN(C)c1ccc(N2C(=NC(=O)CCC3CCCC3)SC3CS(=O)(=O)CC32)cc1 (configuration not stated)	none
COc1ccc(OC)c(NC(=O)CSc2nnc(-c3ccncc3)s2)c1	none (no result: Beta apoptosis)
Cc1nn(-c2ccc(F)cc2)c(Cl)c1/C=C1\C(=O)Nc2ccccc21	Mdm2-MdmX inh 59, CSC inhib 79 (no result: Calb FLC, SKKanGAS inh) | Mdm2 MdmX conf 62 | FLuc counter 68
CCOC(=O)C1(Cc2ccccc2)CCCN(S(=O)(=O)N(C)C)C1 (configuration not stated)	none (no result: Beta apoptosis)
Cc1cc(C)c(C(=O)/C=C/c2ccc(C(C)C)cc2)c(=O)[nH]1	Mdm2-MdmX inh 85.7, CSC inhib 83.6 | Mdm2 MdmX conf 97.2 | FLuc counter 56.0

Screening results: PubChem BioAssay, several laboratories
